# Laboratory results: the supplement of paper PMC9950053
# Structures can show the parent of a compound that is named as a salt.
# Legend:
# Conditions in all cases: 10 µM; exposure time: 3 h pre-incubation + 3 h imaging
# [1] = tested on: Danio rerio larvae (5 dpf); test: excitability (activity period 17 minus period 16, 1-s interval sound) minus DMSO control (percentage points); higher = more acoustic excitability than DMSO larvae
# Summary of the method: (§1)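 At 28.5 °C, 5 dpf wild-type zebrafish larvae were treated with compounds (10 µM final) for 3 h ahead of and 3 h during imaging at one frame every 6 s. Tracks came from Z-LaP Tracker, discarding detections under 0.5 probability and any larva moving under 1% of the time. Each behavioural value is the difference, in percentage points, between the treated group mean and the control mean, with 48 larvae per group and 844 in the control.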
# [2] = tested on: Danio rerio larvae (5 dpf); test: combined upward orientation toward moving lines (periods 7-14) minus DMSO control (percentage points); higher = more orientation with moving lines than DMSO larvae
# Summary of the method: as §1
# [3] = tested on: Danio rerio larvae (5 dpf); test: combined optomotor response (time in upper well half, down vs up moving lines, periods 7-14) minus DMSO control (percentage points); higher = stronger optomotor response than DMSO larvae
# [4] = tested on: Danio rerio larvae (5 dpf); test: 1-h baseline activity (% time moving, periods 1-6) minus DMSO control (percentage points); higher = more locomotor activity than DMSO larvae
# Summary of the method: as §1
# [5] = tested on: Danio rerio larvae (5 dpf); test: startle (activity period 16 minus period 15, 20-s interval sound) minus DMSO control (percentage points); higher = stronger startle response than DMSO larvae
# Summary of the method: as §1
# [6] = tested on: Danio rerio larvae (5 dpf); test: habituation (activity change first vs second 5 min of 1-s interval sound, period 17) minus DMSO control (percentage points); higher = larger habituation measure than DMSO larvae
# Summary of the method: as §1
smiles,measurement,setting,value
CCOC(=O)C1=C(C)NC(C)=C(C(=O)OC)C1c1cccc(Cl)c1Cl (configuration not stated) [Felodipine],excitability,[1],-10.3
same,combined upward orientation toward moving lines,[2],-3.05
COc1ccc(C[C@@H](C)NC[C@H](O)c2ccc(O)c(NC=O)c2)cc1 [Arformoterol tartrate],combined upward orientation toward moving lines,[2],0.636
same,combined optomotor response,[3],-7.68
Cc1ccc(-c2cc(C(F)(F)F)nn2-c2ccc(S(N)(=O)=O)cc2)cc1 [Celecoxib],1-h baseline activity,[4],-5.62
same,startle,[5],-8.09
same,combined optomotor response,[3],0.0816
COc1cc(Nc2c(C#N)cnc3cc(OCCCN4CCN(C)CC4)c(OC)cc23)c(Cl)cc1Cl [Bosutinib],startle,[5],-0.373
same,combined optomotor response,[3],0.386
N#Cc1ccc(C(c2ccc(C#N)cc2)n2cncn2)cc1 [Letrozole],startle,[5],6.54
same,combined optomotor response,[3],-0.923
CN1CC2c3ccccc3Oc3ccc(Cl)cc3C2C1 (configuration not stated) [Asenapine maleate],combined upward orientation toward moving lines,[2],-7.05
same,combined optomotor response,[3],-7.09
O=c1[nH]c(=O)n([C@H]2C[C@H](O)[C@@H](CO)O2)cc1C(F)(F)F [Trifluorothymidine],startle,[5],1.59
same,excitability,[1],4.38
same,combined optomotor response,[3],5.31
CN/C(=N\CCSCc1nc[nH]c1C)NC#N [Cimetidine],combined upward orientation toward moving lines,[2],-0.665
same,combined optomotor response,[3],0.13
Cc1ccc(N(CC2=NCCN2)c2cccc(O)c2)cc1 [Phentolamine Mesylate],combined upward orientation toward moving lines,[2],4.89
same,combined optomotor response,[3],7.07
C/C(O)=C(\C#N)C(=O)Nc1ccc(C(F)(F)F)cc1 [Teriflunomide],1-h baseline activity,[4],-8.94
same,startle,[5],-2.62
same,combined optomotor response,[3],-4.96
Nc1nc(NC2CC2)c2ncn([C@H]3C=C[C@@H](CO)C3)c2n1 [Abacavir hemisulfate],combined upward orientation toward moving lines,[2],-1.52
same,combined optomotor response,[3],4.25
O=C(c1ccc(OCCN2CCCCC2)cc1)c1c(-c2ccc(O)cc2)sc2cc(O)ccc12 [Raloxifene hydrochloride],combined upward orientation toward moving lines,[2],-2.81
same,combined optomotor response,[3],-1.27
Cc1nc(-c2ccc(OCC(C)C)c(C#N)c2)sc1C(=O)O [Febuxostat],combined upward orientation toward moving lines,[2],-3.47
same,combined optomotor response,[3],1.46
CCOc1ccccc1OCCN[C@H](C)Cc1ccc(OC)c(S(N)(=O)=O)c1 [Tamsulosin hydrochloride],startle,[5],1.92
same,habituation,[6],1.59
same,combined optomotor response,[3],4.93
CN1CCN2c3ncccc3Cc3ccccc3C2C1 (configuration not stated) [Mirtazapine],excitability,[1],4.38
same,combined upward orientation toward moving lines,[2],-11.4
CCCN(CCc1cccs1)[C@H]1CCc2c(O)cccc2C1 [Rotigotine hydrochloride],combined upward orientation toward moving lines,[2],-7.46
same,combined optomotor response,[3],-12.7
CC(c1cc2ccccc2s1)N(O)C(N)=O (configuration not stated) [Zileuton],startle,[5],-0.862
same,combined optomotor response,[3],-0.859
CC(C)C(=O)OCC(=O)[C@@]12O[C@H](C3CCCCC3)O[C@@H]1C[C@H]1[C@@H]3CCC4=CC(=O)C=C[C@]4(C)[C@H]3[C@@H](O)C[C@@]12C [Ciclesonide],combined upward orientation toward moving lines,[2],-8.95
same,combined optomotor response,[3],1.14
CN(C)CCc1c[nH]c2ccc(Cn3cncn3)cc12 [Rizatriptan benzoate],startle,[5],4.04
same,combined optomotor response,[3],6.97
CC(=O)NC[C@H]1CN(c2ccc(N3CCOCC3)c(F)c2)C(=O)O1 [Linezolid],1-h baseline activity,[4],3.05
same,startle,[5],2.73
same,combined upward orientation toward moving lines,[2],0.95
same,combined optomotor response,[3],6.27
Nc1cc(N2CCCCC2)nc(N)[n+]1[O-] [Minoxidil],combined upward orientation toward moving lines,[2],-2.16
same,combined optomotor response,[3],-1.34
CCCc1nc2c(C)cc(-c3nc4ccccc4n3C)cc2n1Cc1ccc(-c2ccccc2C(=O)O)cc1 [Telmisartan],excitability,[1],15.1
same,combined upward orientation toward moving lines,[2],-1.92
same,combined optomotor response,[3],2.86
CN1CCC[C@@H]1Cc1c[nH]c2ccc(CCS(=O)(=O)c3ccccc3)cc12 [Eletriptan hydrobromide],combined upward orientation toward moving lines,[2],-1.33
same,combined optomotor response,[3],-0.376
Cc1ccc(O)c([C@H](CCN(C(C)C)C(C)C)c2ccccc2)c1 [Tolterodine L-tartrate],startle,[5],-5.5
same,habituation,[6],-5.86
same,combined optomotor response,[3],-1.96
COc1cc2nc(N3CCN(C(=O)c4ccco4)CC3)nc(N)c2cc1OC [Prazosin hydrochloride],startle,[5],4.64
C[C@@H](O[C@H]1OCCN(Cc2n[nH]c(=O)[nH]2)[C@H]1c1ccc(F)cc1)c1cc(C(F)(F)F)cc(C(F)(F)F)c1 [Aprepitant],combined upward orientation toward moving lines,[2],4.05
same,combined optomotor response,[3],4.63
NC(=O)N1c2ccccc2C=Cc2ccccc21 [Carbamazepine],startle,[5],3.47
same,combined optomotor response,[3],6.15
Nc1ncn([C@@H]2O[C@H](CO)[C@@H](O)[C@H]2O)c(=O)n1 [5-Azacytidine],startle,[5],2.79
same,excitability,[1],-2.47
same,combined optomotor response,[3],3.71
Cn1nnc2c(C(N)=O)ncn2c1=O [Temozolomide],startle,[5],2.78
same,combined upward orientation toward moving lines,[2],-6.36
same,combined optomotor response,[3],5.41
COC(c1ccccc1)(c1ccccc1)[C@H](Oc1nc(C)cc(C)n1)C(=O)O [Ambrisentan],startle,[5],6.56
same,habituation,[6],4.59
same,combined optomotor response,[3],0.559
CC(C)(C(=O)c1cccnc1)c1cccnc1 [Metyrapone],combined upward orientation toward moving lines,[2],-5.62
same,combined optomotor response,[3],-5.86
